Hits are enriched below; roughly 21% of the tested compounds scored in any of these assays.
Pf growth 48h – Primary qHTS for delayed death inhibitors of the malarial parasite plastid, 48 hour incubation; P. falciparum luciferase growth in erythrocytes, 48 h; 5.9% of 310,000 active; Potency, µM (titrated, usually from 28.7 µM), inactives show at the highest dose activity change, negative = inhibition, usual class: inhibitors; active = well fitted inhibition curve with a large enough effect; inconclusive = small, poorly fitted or top-dose-only effect, or another doubt; inactive = no such curve, though single readings can be large or run the other way; note: potency is the fitted concentration of half-maximal effect; % is set by controls: 0 for no effect and ±100 for the full control effect
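Growth was read as firefly luciferase luminescence after a 48 h, 37 C, 5% CO2 exposure of compounds to reporter-bearing P. falciparum cultures (0.1% parasitemia, 2% hematocrit final) in Albumax-supplemented RPMI 1640.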
Cycloheximide cs – Cycloheximide Counterscreen for Small Molecule Inhibitors of Shiga Toxin. cell reporter, cycloheximide protein synthesis inhibition counterscreen. max response, %. 12% of 300,000 active; in the data active = max response mostly above about 13%, no sharp cut-off; inactive = mostly below about 14%; note: read at 38.3 µM for the half of the compounds with a filed dose; 0% is about no effect
Pf growth 96h – Primary qHTS for delayed death inhibitors of the malarial parasite plastid, 96 hour incubation; P. falciparum luciferase reporter growth, 96 h; 6.9% of 320,000 active; AID 504834, 2011; Potency, µM (doses to about 28.7 µM), for the others: top-dose activity change, negative = inhibition, hits mostly inhibitors; active = well fitted inhibition curve with a large enough effect; inconclusive = small, poorly fitted or top-dose-only effect, or another doubt; inactive = no such curve, though single readings can be large or run the other way; note: potency is the fitted concentration of half-maximal effect; % is set by controls: 0 for no effect and ±100 for the full control effect
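Two parasite generations (96 h, 37 C, 5% CO2) of compound exposure in infected erythrocytes (0.05% parasitemia, 2% hematocrit). Luciferase-reporter P. falciparum; decreased luminescence indicates inhibited growth, aimed at apicoplast-acting delayed death.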
Shiga toxin inh – A qHTS for Small Molecule Inhibitors of Shiga Toxin; AID 2315, 2010; inhibition, % at 38.7 µM; 9.2% of 290,000 active; Vero cells, Shiga toxin protein synthesis inhibition reporter; in the data active = inhibition mostly above about 28%, no sharp cut-off; inactive = mostly below about 43%; note: 0% is about no effect
NS1 function inh – qHTS Assay for Inhibitors of Influenza NS1 Protein Function; Potency, µM (series often up to 46.1 µM), inactives show at the highest dose activity, positive = more growth; 0.4% of 270,000 active; note: potency is the fitted concentration of half-maximal effect; actives are rising curves; nearly all actives have a fitted effect of over 50% in size
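Recovery from NS1-induced slow growth read by OD600 in budding yeast switched to galactose assay medium (pH 6.0, -URA) at 1:100 dilution. Compound 23 nl per well; the matching strain lacking NS1 serves as control.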
SARS PLP yeast – qHTS of Yeast-based Assay for SARS-CoV PLP. S. cerevisiae expressing SARS-CoV PLpro, growth rescue. AID 485353, 2010. 0.19% of 330,000 active. Potency, µM (highest dose often 32.9 µM), without a hit: at the highest dose activity, positive = growth rescue, usual class: activators; note: potency is the fitted concentration of half-maximal effect; 0% is about no effect; nearly all actives have a fitted effect of over 55% in size
Starred values were filed as active, the others as inactive; i = inactive; ? = inconclusive; · = not tested or not shown. Unless noted, calls come from the whole dose curve.

SMILES	Pf growth 48h	Cycloheximide cs	Pf growth 96h	Shiga toxin inh	NS1 function inh	SARS PLP yeast
COc1ccc(CN2CCN(CC(=O)Nc3ccccc3C(=O)NC3CC3)CC2)cc1F	10µM*	·	?	·	·	6%
Cn1c(=O)c(=O)n(C)c2cc(S(=O)(=O)N3CCN(C4CCCCC4)CC3)ccc21	·	-4	8.3µM*	9	5%	5%
CC1CC(C)CN(S(=O)(=O)c2ccc(C(=O)OCC(=O)NCCN3C(=O)CSC3=O)cc2)C1 (configuration not stated)	24%	-3	47%	-16	·	-2%
C/C(=N\NC(=O)c1ccccc1[N+](=O)[O-])c1ccc(Br)s1	-2%	-4	59%	-6	1%	-2%
COc1ccccc1-c1nc(-c2ccncc2)no1	111%	32*	·	79*	-60%	0%
COc1ccc(C(=O)CSc2nc3cccnc3n2C)cc1	10%	5	3.7µM*	7	6%	1%
CC1Cc2cc(S(=O)(=O)CCC(=O)NCc3ccco3)ccc2N1C(=O)C1CC1 (configuration not stated)	-10%	-6	?	-9	7%	21%
Cc1ccc(NS(=O)(=O)c2c(C)nc3sccn3c2=O)cc1	-4%	-4	0%	5	-10%	1%
CC(=O)Nc1ccc(-c2cn3ccsc3n2)cc1	229%	30*	10µM*	62*	-15%	19%
Cn1c(SCC(=O)N2CC(=O)Nc3ccccc32)nnc1C(F)(F)F	-26%	·	8%	·	·	-2%
NS(=O)(=O)c1ccc2c(c1)oc(=O)c1cc(S(N)(=O)=O)ccc12	-6%	0	0%	19	3%	1%
CN1C(=O)COc2c(C(=O)NC3CN4CCC3CC4)cc(Cl)cc21 (configuration not stated)	5%	-7	4.8µM*	20	·	0%
Cc1ccc(Cn2cnc3c(cnn3-c3ccc(F)cc3)c2=O)cc1	-11%	6	3%	-16	·	4%
CCOc1ccc(-c2csc(Cn3c(CN4CCN(C)CC4)nc4ccccc4c3=O)n2)cc1	?	1	?	-1	9%	0%
CCOc1ccc(NC(=O)CN(C)C(=O)COc2cccc3c2OC(C)(C)C3)cc1OCC	13µM*	·	?	·	·	-8%
CCOC(=O)c1c(C)[nH]c(C(=O)OCC(=O)N(C)C2CCS(=O)(=O)C2)c1C (configuration not stated)	21%	-2	·	-13	-5%	-4%
CCC(C)(C)n1nnnc1CN1CCC(NC(=O)c2ccccc2C)CC1	-27%	-3	27%	1	-12%	7%
COc1cccc(/C=C/c2nc3c(cnn3-c3ccccc3)c(=O)[nH]2)c1	35%	15*	63%	37	-1%	0%
COc1ccc(NS(=O)(=O)c2ccc3c(c2)NC(=O)CC(=O)N3)cc1OC	2%	12	14%	-5	-5%	-1%
O=C(Nc1ccc2c(c1)OCO2)N1CCN(S(=O)(=O)c2ccc(Cl)cc2)CC1	56%	-3	·	-13	-39%	-2%
CCCCC(=O)Nc1ccc(N2CCN(C(=O)CC)CC2)cc1	11%	-1	-2%	-1	2%	3%
COc1ccc(S(=O)(=O)NCCC(=O)NC(C)c2ccccc2)cc1 (configuration not stated)	-2%	-2	7.4µM*	-3	-10%	3%
CCOC(=O)N1CCN(C(=O)COC(=O)c2ccc(N(C)C)cc2)CC1	·	·	·	·	·	7%
C=CC[C@H](CC(=O)NCCO)C(=O)N[C@H](COC(=O)[C@H](CC=C)CC(=O)OC(C)(C)C)c1ccccc1	·	·	·	·	·	-1%
CN1CCN(/N=C/c2cccc(Cl)c2Cl)CC1	60%	29*	30%	41*	-2%	-29%
SMILES	Pf growth 48h	Cycloheximide cs	Pf growth 96h	Shiga toxin inh	NS1 function inh	SARS PLP yeast
COc1ccc(-c2nnn(-c3cc(Cl)cc(Cl)c3)c2N)cc1	?	16	?	27	-7%	0%
CCc1nnc(NS(=O)(=O)c2ccc(N/C=C\C(=O)c3cccc4ccccc34)cc2)s1	-29%	1	9.3µM*	-7	4%	-16%
Oc1ccc(/C=C/c2ccc3cccc(O)c3n2)cc1Br	·	50*	?	68*	-83%	-10%
COc1cccc(/C=C/C(=O)OCC(=O)Nc2cccc(S(=O)(=O)N(C)C)c2)c1	3%	15*	?	6	·	0%
COC(=O)C1=CN(Cc2ccc(OC)c(OC)c2)C=C(C(=O)OC)C1c1cccc(F)c1	9.3µM*	-4	10µM*	-2	?	-2%
CCCCCNC(=O)c1cn(CC)c2cc(N3CCN(C)CC3)c(F)cc2c1=O	?	-4	15µM*	25	-2%	2%
COC(=O)c1ccc(/C=N/NC(=O)c2cccc(F)c2)cc1	?	61*	-42%	105*	6%	-10%
COC(=O)c1ccc2[nH]c3cccc(/C(=C/c4ccccc4)c4ccccc4)c3c2c1	?	-3	3.7µM*	13	8%	-4%
C/C(=N/NC(=O)Cc1cccs1)c1ccco1	48%	22*	33%	27*	4%	-1%
COC(=O)N/N=C(\C)c1ccc(-n2ccnc2)cc1	8%	13	39%	18	·	-4%
O=C(CCSc1ccccc1)NC1CCCCCC1	29%	33*	14%	98*	-3%	-2%
COc1ccc(-c2cccc(C(=O)Nc3cccc(C(=O)O)c3)c2)cc1	231%	103*	14%	106*	11%	-4%
O=C1C=C(Nc2ccccc2)C(=O)c2ccccc21	?	48*	2.3µM*	81*	-51%	-19%
O=C(OCc1ccccc1)c1cccc(-c2nnc(-c3ccccc3)o2)c1	69%	-5	245%	6	?	-4%
O=C(Nc1nc2ccccc2s1)C1CCN(S(=O)(=O)c2cc([N+](=O)[O-])ccc2Cl)CC1	?	21*	?	50*	-2%	-1%
CCCCCCCN1C(Nc2ccccc2)=NC[C@@H]1Cc1ccccc1	?	-4	5.2µM*	-2	-16%	3%
CCCCn1c(SCC(=O)N(CC)C2CCS(=O)(=O)C2)nc2cc(S(N)(=O)=O)ccc21 (configuration not stated)	-16%	-3	-8%	-8	-2%	2%
O=C(O)c1ccc(Br)c(S(=O)(=O)N2CCCC2)c1	-39%	5	13µM*	-11	18%	?
